Reference: PMC4336329 (PLoS ONE, 2015)
Out of some 310,000 compounds screened, about 2,200 (0.71%) showed an effect of 50% or more. Effects have a minus sign here. The list comes from a sample in which strong results are over-represented; it also holds similar structures and randomly drawn compounds.

molecular target: human ether-à-go-go-related gene (hERG) potassium channel (human, UniProt Q12809); test: primary screen, population patch clamp on CHO cells stably expressing hERG; higher = less effect of the substance
Sequence (Q12809 whole entry, looked up): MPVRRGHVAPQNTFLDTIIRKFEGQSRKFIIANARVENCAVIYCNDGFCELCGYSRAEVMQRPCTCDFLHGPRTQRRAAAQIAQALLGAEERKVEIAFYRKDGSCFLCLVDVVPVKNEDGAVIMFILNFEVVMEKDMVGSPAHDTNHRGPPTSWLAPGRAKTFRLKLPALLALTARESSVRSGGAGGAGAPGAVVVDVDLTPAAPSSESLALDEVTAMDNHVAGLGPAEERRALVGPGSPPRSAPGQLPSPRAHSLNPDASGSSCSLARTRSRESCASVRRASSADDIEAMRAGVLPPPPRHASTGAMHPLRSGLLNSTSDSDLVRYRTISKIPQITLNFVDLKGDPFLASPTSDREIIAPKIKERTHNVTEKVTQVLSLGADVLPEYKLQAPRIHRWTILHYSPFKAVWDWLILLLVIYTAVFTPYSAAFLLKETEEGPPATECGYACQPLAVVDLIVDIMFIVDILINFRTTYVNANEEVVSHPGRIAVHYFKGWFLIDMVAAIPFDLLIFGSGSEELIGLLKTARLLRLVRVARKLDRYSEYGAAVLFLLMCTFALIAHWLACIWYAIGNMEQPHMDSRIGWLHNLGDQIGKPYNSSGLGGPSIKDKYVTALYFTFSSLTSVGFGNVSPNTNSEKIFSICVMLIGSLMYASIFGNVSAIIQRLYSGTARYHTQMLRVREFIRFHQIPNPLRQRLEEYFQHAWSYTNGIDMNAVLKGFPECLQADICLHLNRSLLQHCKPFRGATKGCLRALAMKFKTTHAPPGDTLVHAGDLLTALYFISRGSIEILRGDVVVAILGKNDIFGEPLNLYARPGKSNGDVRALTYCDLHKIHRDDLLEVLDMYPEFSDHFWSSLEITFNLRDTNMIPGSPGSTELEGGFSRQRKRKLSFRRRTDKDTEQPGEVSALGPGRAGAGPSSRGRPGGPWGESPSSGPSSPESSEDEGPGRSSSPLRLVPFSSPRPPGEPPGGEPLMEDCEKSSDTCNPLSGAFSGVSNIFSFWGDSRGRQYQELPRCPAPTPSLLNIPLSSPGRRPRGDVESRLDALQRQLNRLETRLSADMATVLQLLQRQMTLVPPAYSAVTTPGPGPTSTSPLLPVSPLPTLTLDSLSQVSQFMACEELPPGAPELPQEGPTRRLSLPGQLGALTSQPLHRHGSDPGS

| Compound | hERG current change (%, negative = inhibition) at 1uM |
| --- | --- |
| CCOC(=O)C1CCN(S(=O)(=O)c2cc3c(cc2C)NC(=O)CO3)CC1 | -13.1% |
| CN(C)C(=O)Oc1ccc(OC(=O)c2ccccc2)cc1 | 10.4% |
| Cc1ccc(N2CC(C(=O)N3CCN(C(=O)c4ccco4)CC3)CC2=O)cc1 (centres unmarked) | -45.8% |
| O=C(Cn1cc(/C=C\[N+](=O)[O-])c2ccccc21)Nc1ccccc1 | 8.45% |
| CCCCN(CCCC)CCNC(=O)c1cn(CC)c2ccc(S(=O)(=O)N(C)C3CCCCC3)cc2c1=O | -84.2% |
| O=C(O)c1cc(NC(=O)c2ccc3c(c2)C(=O)N(Cc2ccccc2)C3=O)cc(C(=O)O)c1 | 11.7% |
| CCOC(=O)c1[nH]c(C)c(C(=O)NCc2ccc(Cl)cc2)c1C | -4.65% |
| COc1ccccc1C(=O)NCC(=O)NC(C)c1ccc(-n2ccnc2)cc1 (centres unmarked) | -2.86% |
| Cc1csc2nc(CSc3nc4ccccc4o3)c(Br)n12 | 15.9% |
| COc1cccc(OCc2cc(C(=O)NCc3cnc4ccccn34)no2)c1 | 3.98% |
| Cc1cccc(OCC(=O)NC(=S)Nc2ccc(S(=O)(=O)NC3CCCCC3)cc2)c1 | 11.2% |
| CC1CCN(CCCCOc2ccccc2F)CC1.O=C(O)C(=O)O | 7.61% |
| COc1nnc(-c2ccc(C)c(S(N)(=O)=O)c2)c2ccccc12 | 3.63% |
| CCN(CC(=O)Nc1ccc(NC(C)=O)cc1)C(=O)c1sc2nc3n(c(=O)c2c1C)CCC3 | 10.2% |
| C(=C\CSc1nnnn1-c1ccccc1)/CSc1nnnn1-c1ccccc1 | 0.568% |
| CNc1nnc(-c2ccc(C)cc2)c2ccccc12 | -5.45% |
| COc1ccc(S(=O)(=O)N2CCN(C3CCN(Cc4ccccc4)CC3)CC2)cc1 | -15.6% |
| COc1cc(OC)cc(C(=O)N2CCN(C3CCCCC3)CC2)c1.O=C(O)C(=O)O | -2.01% |
| C=CCc1ccc(OCC(O)CN2CCCCC2)c(OC)c1 (centres unmarked) | -16.5% |
| Cc1cc(C)c(-c2cc(C(F)(F)F)no2)c(=O)[nH]1 | 12.2% |

| Compound | hERG current change (%, negative = inhibition) at 1uM |
| --- | --- |
| COc1cccc(NC(=O)C2CCCO2)c1 (centres unmarked) | 11.7% |
| COc1ccc(NC(=S)N2CCC(NC(=O)c3ccc(OC)cc3)CC2)cc1 | 11.3% |
| COc1ccc(-c2cc(C)no2)cc1S(=O)(=O)N(C)c1ccc(C)c(C)c1 | 9.2% |
| CCOC(=O)C1CCN(C(=O)C2CCN(c3nc4ccc(OC)cc4s3)CC2)CC1 | -53.4% |
| C/C=C/c1ccc(OCCCNC)c(OC)c1.O=C(O)C(=O)O | -10.9% |
| CCOc1ccc(CN2CCN(CCCn3cccn3)CC2CCO)cc1 (centres unmarked) | -83% |
| Clc1ccc2nc(C3CCN(Cc4ccccc4)CC3)[nH]c2c1 | -73.7% |
| COC(=O)c1cc(Br)c(=O)n(Cc2ccc(OC)c(OC)c2)c1 | 16.7% |
| Cc1cccc(NC(=O)c2c(C)nc3ccccn23)c1 | 3.98% |
| Br.O=C(CN1C2=NCCCN2c2ccccc21)c1ccc([N+](=O)[O-])cc1 | -54% |
| CCN1CCS/C1=C/C=C/C1=[N+](CC)CCS1.[I-] | 3.64% |
| O=C(CN1CCCCC1)Nc1cc(Cl)ccc1Cl | -0.089% |
| CSCCC(NC(=O)c1cc(C(C)(C)C)oc1C)C(=O)O (centres unmarked) | 15.6% |
| CCCCN(CCCC)c1ccc(C(=O)c2ccccc2C(=O)O)c(O)c1 | -50.5% |
| CN(CC(=O)Nc1ccc(Cl)c(Cl)c1)C(=O)C1CCCC1 | 5.9% |
| Cc1sc(-n2c(C)cc(C=C3C(=O)NC(=O)NC3=O)c2C)c(C#N)c1C | 11.2% |
| Cc1cc(OCC(=O)Nc2ccc3oc(-c4ccncc4)nc3c2)ccc1Cl | 9.6% |
| Cc1oc(C(C)(C)C)cc1C(=O)Nc1ccc(N2CCOCC2)cc1 | 4.63% |
| O=C(NCCCN1CCOCC1)/C(=C/c1ccc(F)cc1)NC(=O)c1ccccc1 | -46.5% |
| CCOc1ccc(CN2CCN(Cc3cccc4c3OCO4)CC2CCO)cc1 (centres unmarked) | -64.9% |

| Compound | hERG current change (%, negative = inhibition) at 1uM |
| --- | --- |
| Cc1cc(Br)cc2c1N(C)C(=O)C2(c1ccc(O)cc1)c1ccc(O)cc1 | 12% |
| COc1cc(C(=S)N2CCOCC2)ccc1OC(=O)c1ccc([N+](=O)[O-])cc1[N+](=O)[O-] | 15.5% |
| O=C(Nc1cccc(Cl)c1N1CCCC1)c1ccco1 | 16.2% |
| CCN1CCCC1CN(Cc1cc2ccc(C)cc2[nH]c1=O)C(=S)Nc1ccc(F)cc1 (centres unmarked) | -70.6% |
| Cc1cc(C(C)(C)C)ccc1OCCOCCN1CCCC1 | -0.816% |
| COc1ccc(C2c3ccc(O)cc3Oc3ncn(Cc4ccco4)c(=N)c32)cc1OC (centres unmarked) | -75.9% |
| OCC1(CCOc2ccccc2)CCN(Cc2cn[nH]c2-c2ccc(F)cc2)CC1 | -46.3% |
| O=C(c1cc(-c2ccc(O)cc2)on1)N1CCCc2ccccc21 | 8.9% |
| O=C(CNC(=S)N(CCCN1CCOCC1)Cc1cccs1)NCc1ccc(Cl)cc1 | -61.3% |
| CSc1ccc(/C=C(/NC(=O)c2ccccc2)C(=O)N2CCN(C)CC2)cc1 | -48.7% |
| CC(C)Oc1ccc(CN2CCC(n3nccc3NC(=O)c3cccnc3)CC2)cc1 | -52.6% |
| COc1ccc(CN2CCN(c3ccccc3F)CC2)cc1O | -51.2% |
| OCCC1CN(Cc2cccn2-c2nccs2)CCN1C1CCCCC1 (centres unmarked) | -4.43% |
| N=c1c2c(-c3ccccc3)c(-c3ccccc3)n(Cc3ccco3)c2ncn1Cc1ccco1 | -26.8% |
| COc1cc(Cl)nn(-c2ccccc2)c1=O | 13.3% |
| CCN1CCN(c2nc3c(c(=O)[nH]c(=O)n3C)n2Cc2ccccc2)CC1 | 1.8% |
| CCc1ccc(CNCc2cccnc2)cc1 | 9.07% |
| COc1ccc(-[n+]2c(-c3ccccc3)cc(-c3ccccc3)cc2-c2ccccc2)cc1.[O-][Cl+3]([O-])([O-])[O-] | -29.2% |
| Cc1ccc(CN2CCN(Cc3ccncc3)CC2CCO)o1 (centres unmarked) | -1.98% |
